# About 410 targets per protein were measured; listed, in parts, are those with the strongest signals and a random draw of the rest.
# Columns and labels:
# Assay in all cases: glycan array binding signal (z-score within array); higher = stronger binding
# Settings in all cases: glycan notation: IUPAC condensed, linker removed
# Gal6S(b1-4)GlcNAc = biological target: Gal6S(b1-4)GlcNAc
# Method in brief: (§1)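 Columns mapping to the same glycan were averaged after glycan names were converted to IUPAC-condensed notation. The data come from 3228 arrays in the Consortium for Functional Glycomics database, limited to those with an available protein sequence. Binding is reported as a within-array Z-score averaged across arrays of one protein sequence and across linkers.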
# GalNAc(b1-3)Gal = biological target: GalNAc(b1-3)Gal
# Method in brief: as §1
# GalNAc3S(b1-4)GlcNAc3S = biological target: GalNAc3S(b1-4)GlcNAc3S
# Method in brief: as §1
# [1] = biological target: GlcNAc(a1-4)Gal(b1-4)GlcNAc(b1-3)Gal(b1-4)Glc
# Method in brief: as §1
# [2] = biological target: GlcNAc(b1-3)Gal(b1-4)GlcNAc(b1-3)Gal(b1-4)GlcNAc
# Method in brief: as §1
# [3] = biological target: GlcNAc(b1-3)Gal(b1-4)GlcNAc(b1-3)Gal(b1-4)GlcNAc(b1-3)Gal(b1-4)GlcNAc(b1-2)Man(a1-3)[GlcNAc(b1-3)Gal(b1-4)GlcNAc(b1-3)Gal(b1-4)GlcNAc(b1-3)Gal(b1-4)GlcNAc(b1-2)Man(a1-6)]Man(b1-4)GlcNAc(b1-4)GlcNAc
# Method in brief: as §1
# [4] = biological target: GlcNAc(b1-3)Gal(b1-4)GlcNAc(b1-3)Gal(b1-4)GlcNAc(b1-3)Gal(b1-4)GlcNAc(b1-3)Gal(b1-4)GlcNAc(b1-2)Man(a1-3)[GlcNAc(b1-3)Gal(b1-4)GlcNAc(b1-3)Gal(b1-4)GlcNAc(b1-3)Gal(b1-4)GlcNAc(b1-3)Gal(b1-4)GlcNAc(b1-2)Man(a1-6)]Man(b1-4)GlcNAc(b1-4)[Fuc(a1-6)]GlcNAc
# Method in brief: as §1
# [5] = biological target: GlcNAc(b1-3)[GlcNAc(b1-6)]Gal(b1-4)GlcNAc
# Method in brief: as §1
# GlcNAc(b1-4)GlcNAc = biological target: GlcNAc(b1-4)GlcNAc
# Method in brief: as §1
# [6] = biological target: GlcNAc(b1-4)GlcNAc(b1-4)GlcNAc
# Method in brief: as §1
# GlcNAc(b1-6)GalNAc = biological target: GlcNAc(b1-6)GalNAc
# Method in brief: as §1
# Kdn(a2-3)Gal(b1-3)GlcNAc = biological target: Kdn(a2-3)Gal(b1-3)GlcNAc
# Method in brief: as §1
# [7] = biological target: Man(a1-2)Man(a1-3)[Man(a1-2)Man(a1-6)]Man(a1-6)[Man(a1-2)Man(a1-2)Man(a1-3)]Man
# Method in brief: as §1
# [8] = biological target: Man(a1-3)[Man(a1-6)]Man(a1-6)[Man(a1-2)Man(a1-3)]Man(b1-4)GlcNAc(b1-4)GlcNAc
# Method in brief: as §1
# [9] = biological target: Neu5Ac(a2-3)Gal(b1-3)[Fuc(a1-4)]GlcNAc
# Method in brief: as §1
# [10] = biological target: Neu5Ac(a2-3)Gal(b1-4)GlcNAc(b1-3)Gal(b1-3)GlcNAc
# Method in brief: as §1
# [11] = biological target: Neu5Ac(a2-3)Gal(b1-4)GlcNAc(b1-3)GalNAc
# Method in brief: as §1
# [12] = biological target: Neu5Ac(a2-3)Gal(b1-4)GlcNAc(b1-6)[Gal(b1-3)]GalNAc
# Method in brief: as §1
# [13] = biological target: Neu5Ac9Ac(a2-6)Gal(b1-4)GlcNAc
# Method in brief: as §1
# [14] = biological target: Neu5Gc(a2-3)Gal(b1-3)[Fuc(a1-4)]GlcNAc
# Method in brief: as §1
# Neu5Gc(a2-6)GalNAc = biological target: Neu5Gc(a2-6)GalNAc
# Method in brief: as §1
# [15] = biological target: Neu5Gc(a2-8)Neu5Gc(a2-6)Gal(b1-4)GlcNAc
# Method in brief: as §1
binder,measurement,setting,value
LecB PA7 (Pseudomonas aeruginosa) (protein) MATQGVFTLPANTRFGVTAFANSSATQTVKVLVNNETAATFTGQSTNNAVIGSQVLNSGGGGKVQIQVSVNGRSSDLVSAQVILANELNVALVGSEDSTDNDYNDAVVVINWPLG,glycan array binding signal (z-score),Gal6S(b1-4)GlcNAc,-0.501
same,glycan array binding signal (z-score),GalNAc(b1-3)Gal,-0.493
same,glycan array binding signal (z-score),GalNAc3S(b1-4)GlcNAc3S,-0.517
same,glycan array binding signal (z-score),[1],-0.505
same,glycan array binding signal (z-score),[2],-0.503
same,glycan array binding signal (z-score),[3],-0.467
same,glycan array binding signal (z-score),[4],0.402
same,glycan array binding signal (z-score),[5],-0.516
same,glycan array binding signal (z-score),GlcNAc(b1-4)GlcNAc,-0.486
same,glycan array binding signal (z-score),[6],-0.497
same,glycan array binding signal (z-score),GlcNAc(b1-6)GalNAc,-0.504
same,glycan array binding signal (z-score),Kdn(a2-3)Gal(b1-3)GlcNAc,-0.511
same,glycan array binding signal (z-score),[7],3.2
same,glycan array binding signal (z-score),[8],2.3
same,glycan array binding signal (z-score),[9],3.31
same,glycan array binding signal (z-score),[10],-0.505
same,glycan array binding signal (z-score),[11],-0.466
same,glycan array binding signal (z-score),[12],-0.087
same,glycan array binding signal (z-score),[13],-0.502
same,glycan array binding signal (z-score),[14],2.03
same,glycan array binding signal (z-score),Neu5Gc(a2-6)GalNAc,-0.508
same,glycan array binding signal (z-score),[15],-0.507
